High-throughput results deposited in PubChem by Sanford-Burnham Center for Chemical Genomics.
CYP2C9 activ = increases human cytochrome P450 2C9 activity; P11712; recombinant CYP2C9, luciferin-H conversion, luminescence; hits give high values; factor 1 = untreated enzyme, 0 = blocked; activation factor at 5 µM; 1.4% of 96,000 active; AID 1024;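 active means activation factor of 2 or more for CYP2C9 at a 5 µM dose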;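 further: 0 = sulfaphenazole-blocked wells and 1 = vehicle-only wells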
Target sequence (P11712 whole entry, looked up): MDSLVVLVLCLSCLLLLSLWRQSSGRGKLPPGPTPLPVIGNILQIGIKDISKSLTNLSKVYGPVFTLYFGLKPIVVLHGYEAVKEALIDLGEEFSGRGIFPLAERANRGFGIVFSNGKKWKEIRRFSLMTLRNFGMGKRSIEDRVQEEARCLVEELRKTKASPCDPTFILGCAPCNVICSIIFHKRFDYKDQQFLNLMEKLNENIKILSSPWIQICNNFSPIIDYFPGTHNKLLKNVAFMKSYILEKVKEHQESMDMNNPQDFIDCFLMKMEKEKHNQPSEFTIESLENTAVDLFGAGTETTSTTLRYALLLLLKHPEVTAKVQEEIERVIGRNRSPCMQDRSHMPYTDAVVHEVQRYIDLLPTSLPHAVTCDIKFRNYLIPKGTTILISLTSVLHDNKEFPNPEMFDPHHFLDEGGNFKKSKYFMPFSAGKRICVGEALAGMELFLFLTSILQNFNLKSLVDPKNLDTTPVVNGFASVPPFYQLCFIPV
CYP2C9 inhib = blocks human cytochrome P450 2C9; CYP2C9 Supersomes, luciferin-H conversion, luminescence; inhibition, % at 5 µM; 20% of 96,000 active;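 active means blocking of liver enzyme CYP2C9 beyond about 50% at 5 µM, limit read from the data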
CYP2C19 act = activators of human cytochrome P450 2C19 | P33261 | recombinant CYP2C19, luciferin-H EGE luminescence; hits give high values; 0 = fully inhibited enzyme, 1 = untreated enzyme | activation factor at 5 µM | 96,000 tested, under 10 active;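 active means activation factor of at least 2 at 5 µM in the primary screen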;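 further: 0 = wells with 2.5 mM tranylcypromine and 1 = vehicle-only wells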
CYP2C19 inh = blocks human cytochrome P450 2C19; P33261; CYP2C19 Supersomes, luciferin-H EGE luminescence, 30 min; inhibition, % at 5 µM; 21% of 96,000 active; AID 778;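 active means CYP2C19 inhibition above a set limit at 5 µM in the primary screen, cut at about 50% in these data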;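 further: plate controls were negative control wells for no effect and 2.5 mM tranylcypromine positive control for full effect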
The depositor's hits bear a star. Most compounds without a hit are left out; they make up all but 31% or so of the library.

How did CCN(CC)S(=O)(=O)c1ccc(-c2ccc(S(=O)(=O)N(CC)CC)cc2)cc1 do in these assays?
CYP2C9 activ: 0.6; CYP2C9 inhib: 37; CYP2C19 act: 0.9; CYP2C19 inh: 9

What do the screens show for `CC12CC(NC(=O)N1c1ccc(C(=O)N3CCN(c4ccccn4)CC3)cc1)c1ccccc1O2` (stereo unspecified)?
CYP2C9 activ: 0.9; CYP2C9 inhib: 6; CYP2C19 act: 0.9; CYP2C19 inh: 8

How did CCN(CC)C(=O)C(=O)N/N=C/c1ccc(Br)cc1 do in these assays?
CYP2C9 activ: 0.8; CYP2C9 inhib: 18; CYP2C19 act: 0.7; CYP2C19 inh: 35

How did O=C(c1ccccc1F)N1CCN(c2ncccn2)CC1 do in these assays?
CYP2C9 activ: 0.7; CYP2C9 inhib: 31; CYP2C19 act: 0.6; CYP2C19 inh: 36

What do the screens show for `FC(F)(F)c1nnc2c(Sc3ccccc3)nc3ccc(Cl)cc3n12`?
CYP2C9 activ: 0.7; CYP2C9 inhib: 26; CYP2C19 act: 0.5; CYP2C19 inh: 50*

What do the screens show for `COc1ccc(Nc2nc(C)cc(C)c2C#N)cc1OC`?
CYP2C9 activ: 0.7; CYP2C9 inhib: 28; CYP2C19 act: 0.8; CYP2C19 inh: 16

What do the screens show for `Cc1ccc(Sc2ccc(/C=N/O)cc2[N+](=O)[O-])cc1`?
CYP2C9 activ: 0.4; CYP2C9 inhib: 64*; CYP2C19 act: 1; CYP2C19 inh: 0

How did O=C(c1cccc(F)c1)N1CCN(C(=O)c2nn3cccnc3c2Cl)CC1 do in these assays?
CYP2C9 activ: 0.9; CYP2C9 inhib: 14; CYP2C19 act: 0.4; CYP2C19 inh: 58*

How did COC(=O)CC(NS(=O)(=O)c1cccs1)c1cccc2ccccc12 (stereo unspecified) do in these assays?
CYP2C9 activ: 1; CYP2C9 inhib: -2; CYP2C19 act: 0; CYP2C19 inh: 100*

What do the screens show for `COc1ccc(CNC(=O)CN(c2cc(C)cc(C)c2)S(=O)(=O)c2c(C)noc2C)cc1`?
CYP2C9 activ: 0.8; CYP2C9 inhib: 23; CYP2C19 act: 0.6; CYP2C19 inh: 37

What do the screens show for `CCOC(=O)C1C(=O)CC(C)(O)C(C(=O)OCC)C1c1cccs1` (stereo unspecified)?
CYP2C9 activ: 1; CYP2C9 inhib: 1; CYP2C19 act: 1; CYP2C19 inh: 2

How did Cc1nn(-c2ccccc2)c2sc(C(=O)O)cc12 do in these assays?
CYP2C9 activ: 1.2; CYP2C9 inhib: -16; CYP2C19 act: 1; CYP2C19 inh: -3

Results for C=CCNC(=O)c1onc(CSc2ccc(C(C)C)cc2)c1C(=O)O ?
CYP2C9 activ: 0.1; CYP2C9 inhib: 87*; CYP2C19 act: 0.8; CYP2C19 inh: 21

How did COc1ccc(C2CC(c3ccc(Cl)cc3)n3nc(N)nc3N2)cc1 (stereo unspecified) do in these assays?
CYP2C9 activ: 1; CYP2C9 inhib: -4; CYP2C19 act: 0.6; CYP2C19 inh: 38

How did CCOc1ccc(-n2ccnc2SCC(=O)Nc2nnc(CC)s2)cc1 do in these assays?
CYP2C9 activ: 0.8; CYP2C9 inhib: 23; CYP2C19 act: 0.7; CYP2C19 inh: 27

Results for O=C(NCc1ccc2c(c1)OCO2)c1ccc(COc2cccc(Cl)c2)o1 ?
CYP2C9 activ: 0.1; CYP2C9 inhib: 88*; CYP2C19 act: 0.4; CYP2C19 inh: 64*

What do the screens show for `Cc1c(C)n(C(=O)CN2CCN(c3ccccc3)CC2)c2ccccc12`?
CYP2C9 activ: 1.6; CYP2C9 inhib: -57; CYP2C19 act: 0.4; CYP2C19 inh: 56*

What do the screens show for `COc1ccc(C)cc1-n1nnnc1SCc1nc2ccccc2s1`?
CYP2C9 activ: 0.2; CYP2C9 inhib: 78*; CYP2C19 act: 0.3; CYP2C19 inh: 73*

Results for CCn1ncc(C2=NOC(C(=O)NCc3ccc(OC)cc3)C2)c1C (stereo unspecified) ?
CYP2C9 activ: 0.9; CYP2C9 inhib: 8; CYP2C19 act: 1; CYP2C19 inh: -4

Results for CCCC1(C(=O)OCC)NC(c2ccc(N(C)C)cc2)C2C(=O)N(c3ccc(OCC)cc3)C(=O)C21 (stereo unspecified) ?
CYP2C9 activ: 0.5; CYP2C9 inhib: 50; CYP2C19 act: 0.3; CYP2C19 inh: 74*

Results for O=C(NCCN1CCOCC1)c1ccc(-c2ccccc2)cc1 ?
CYP2C9 activ: 1.1; CYP2C9 inhib: -11; CYP2C19 act: 1.2; CYP2C19 inh: -16

Results for CCCCOC(=O)NC1CCS(=O)(=O)C1 (stereo unspecified) ?
CYP2C9 activ: 1.2; CYP2C9 inhib: -21; CYP2C19 act: 1.1; CYP2C19 inh: -6

What do the screens show for `Cc1ccccc1NC(=O)CN(C)S(=O)(=O)c1cccc2cccnc12`?
CYP2C9 activ: 0.1; CYP2C9 inhib: 88*; CYP2C19 act: 0.3; CYP2C19 inh: 72*

What do the screens show for `COc1ccc(NC(=O)CCC(=O)OCc2ccc(C(=O)Oc3ccc(Cl)cc3)cc2)cc1`?
CYP2C9 activ: 1; CYP2C9 inhib: 3; CYP2C19 act: 1; CYP2C19 inh: -4

How did N#Cc1c(NC(=O)CSc2nnc(-c3ccccc3)o2)sc2c1CCCC2 do in these assays?
CYP2C9 activ: 0.6; CYP2C9 inhib: 39; CYP2C19 act: 0.8; CYP2C19 inh: 17

Results for CNc1nc(-c2ccc(Cl)cc2)cs1 ?
CYP2C9 activ: 0.8; CYP2C9 inhib: 25; CYP2C19 act: 0.4; CYP2C19 inh: 60*

Results for Cc1cc(SCC#N)n2nc(C)c(-c3ccccc3)c2n1 ?
CYP2C9 activ: 1; CYP2C9 inhib: 2; CYP2C19 act: 0.9; CYP2C19 inh: 14

How did CCC1(C)Cc2c(sc3nn[nH]c(=O)c23)CO1 (stereo unspecified) do in these assays?
CYP2C9 activ: 0.9; CYP2C9 inhib: 12; CYP2C19 act: 0.9; CYP2C19 inh: 11

Results for Cc1cccc(CN(CC(=O)N/N=C/c2ccco2)S(=O)(=O)c2ccc(Cl)cc2)c1 ?
CYP2C9 activ: 0.1; CYP2C9 inhib: 93*; CYP2C19 act: 0; CYP2C19 inh: 100*

What do the screens show for `Cc1ccc(N2C(=O)[C@@H]3[C@H](C2=O)[C@H]2C=CC=NN2[C@@H]3C(=O)Nc2ccc(Cl)cc2)cc1`?
CYP2C9 activ: 0.7; CYP2C9 inhib: 33; CYP2C19 act: 0.9; CYP2C19 inh: 9

What do the screens show for `COc1ccc(CCNC(=O)Cn2c(-c3nonc3N)nc3ccccc32)cc1OC`?
CYP2C9 activ: 0.5; CYP2C9 inhib: 48; CYP2C19 act: 0.1; CYP2C19 inh: 89*

How did CNC(=O)Nc1ccccc1C(=O)NCc1ccccc1 do in these assays?
CYP2C9 activ: 0.9; CYP2C9 inhib: 14; CYP2C19 act: 0.6; CYP2C19 inh: 37

Results for CCOC(=O)C1C(=O)Oc2ccc3ccccc3c2C1C1CCOC1=O (stereo unspecified) ?
CYP2C9 activ: 1.8; CYP2C9 inhib: -81; CYP2C19 act: 0.4; CYP2C19 inh: 60*
